In the library only some 3.7% were active in any assay of this set; here they are far more common.
A549 viability: Nrf2 qHTS screen for inhibitors: counterscreen for cytotoxicity | A549 ARE-Fluc cells, CellTiter-Fluor viability, 18-24 h | Potency, µM (highest dose often 46 µM), actives largely listed as inhibitors | 390,000 compounds, 0.16% hits | AID 504648, 2011
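A549 ARE-Fluc cells in 5% FBS OPTI-MEM, 5000 cells/well, rested 2 h then exposed to compounds in concentration-response for 18-24 h at 37 °C. Viability by CellTiter-Fluor fluorescence (Ex 405/Em 525) after 30 min; luciferase luminescence (BugLite, 15 min, RT) read afterwards.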
miR-21 act: qHTS Assay for Modulators of miRNAs and/orActivators of miR-21; HeLa miR-21 FLuc reporter, luciferase, 48 h; Potency, µM (doses to about 38.3 µM), hits mostly activators; 340,000 tested, under 10 active;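 also: miR-21 action dims this reporter so a rising signal means less miR-21 action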
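Using DMEM plus 10% FBS, HeLa miR-21-FLuc cells are incubated with test compounds (final up to about 40uM) for 48 hours; firefly luciferase signal is then imaged following reagent-mediated lysis.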
ClpP mod: qHTS Assay for Activators of ClpP | ATP-dependent Clp protease proteolytic subunit (Bacillus subtilis (strain 168)), P80244 | purified B. subtilis ClpP, FRET peptide cleavage, 20 min | Potency, µM (doses to about 57.5 µM) | 340,000 compounds, 1.9% hits; active = well fitted falling curve with a large enough effect; inconclusive = small, poorly fitted or top-dose-only effect; inactive = no such curve, though single readings can be large or run the other way; also: the source files actives as falling curves though it sought activators and does not explain the sign; nearly all actives have a fitted effect of over 65% in size
Target sequence (P80244 whole entry, looked up): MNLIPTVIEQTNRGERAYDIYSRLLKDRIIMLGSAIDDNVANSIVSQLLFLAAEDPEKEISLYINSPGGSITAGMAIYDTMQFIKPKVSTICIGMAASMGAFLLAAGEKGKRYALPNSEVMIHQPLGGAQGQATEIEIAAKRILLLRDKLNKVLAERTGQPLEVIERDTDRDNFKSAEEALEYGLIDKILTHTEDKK
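Purified B. subtilis ClpP, 10 microg/mL final in Tris/HCl pH8 with KCl, BSA, glycerol and Tween-20, cleaved an Abz/nitrotyrosine-quenched decapeptide. Fluorescence (ex 320, em 430) was read at 0 and 20 min at room temperature. Delta was normalized to 5.8 microM ADEP and DMSO/no-enzyme controls.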
Nrf2 inh: Nrf2 qHTS screen for inhibitors | A549 ARE-Fluc reporter, luciferase luminescence, 18-24 h | Potency, µM (titrated, usually from 46 µM), most hits filed as inhibitors | 360,000 compounds, 2.1% hits | AID 504444, 2011; also: nearly all actives have a fitted effect of over 60% in size
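A549 ARE_Fluc cells (5000/well, 5% FBS OPTI-MEM) pre-incubated 2 h, then treated with compounds 18-24 h at 37C/5% CO2 in concentration-response. CellTiter-Fluor viability read first; BugLite luciferase luminescence after 15 min at room temperature gives Nrf2 activity.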
Nrf2 ARE act: qHTS of Nrf2 Activators; AREc32 ARE-luciferase reporter (MCF7-derived line), luminescence, 24 h; Potency, µM (titrated, usually from 46.1 µM), hits mostly activators; 410,000 compounds, 0.31% hits; also: nearly all actives have a fitted effect of over 65% in size
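Nrf2 activation is followed as ARE-luciferase induction in the AREc32 line after one day of compound treatment; luminescence is read with Steady-Glo.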
IL2 activator: qHTS of IL-2 Activators; 360,000 compounds, 0.065% hits; IL-2 activation reporter assay, cell-based qHTS; stimulated with anti-CD3/CD4/CD28 beads; in transgenic mouse T cells; activation, % (series mostly up to about 46 µM); in the data active = activation above about 50%; inconclusive = mostly about 30% to 49%
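Unstimulated transgenic mouse T cells, 750 per well, received compound and, after 60 minutes, anti-CD3/anti-CD4 bead plus anti-CD28 stimulation. EGFP and DsRed were quantified after 18 hours.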
Large screens that a line does not name were inactive. Unless noted, calls follow the shape of the dose curve; as a rule, active = well fitted curve in the direction sought with a large enough effect; inconclusive = small, poorly fitted or top-dose-only effect, or another doubt; inactive = no such curve, though single readings can be large; an effect the other way counts as inactive or inconclusive.

CCn1cc(CNC(=O)c2cc(-c3ccc(C)c(C)c3)nc3ccccc23)c(C)n1	ClpP mod inconclusive, Nrf2 inh inconclusive (no result: IL2 activator)
COC(=O)c1ccc(C2=NOC(C)(c3sc(-c4ccc(Cl)cc4)nc3C)C2)cc1 (centres undefined)	ClpP mod 25.1µM
O=C(CSc1ccncc1)Nc1ccc2ccccc2c1	none (no result: ClpP mod)
CCCC(=O)Nc1nnc(SCc2cc(=O)n3ccccc3n2)s1	none (no result: Nrf2 inh, IL2 activator)
Cc1ccn2c(Nc3ccccc3)c(-c3ccccn3)nc2c1	A549 viability inconclusive, Nrf2 inh 26µM (no result: ClpP mod)
COc1ccccc1NC(=O)C1=C(C)Nc2c(C(=O)Nc3ccc(F)cc3)cnn2C1c1ccc(Cl)cc1 (centres undefined)	ClpP mod 28µM (no result: IL2 activator)
CCN(CC)CCOC(=O)/C=C/c1ccccc1	none
CCOc1ccccc1CNC(=O)CN1C(=O)c2cccnc2Oc2ccc(C)cc21	none (no result: IL2 activator)
Cc1cccc(N2CCN(C(=O)CN3C(=O)COc4ccc(S(=O)(=O)N5CCC(C)CC5)cc43)CC2C)c1 (centres undefined)	none (no result: IL2 activator)
CC(C)OCCCNC(=O)c1ccc2c(c1)NC(=O)c1ccccc1S2	Nrf2 inh 21µM
O=C1CC(C(=O)Nc2ccc(Cl)cc2[N+](=O)[O-])C2(CCCCC2)O1 (centres undefined)	ClpP mod 28µM
COc1ccc(N2CC(NC(=O)c3ccco3)CC2=O)cc1OC (centres undefined)	none (no result: Nrf2 inh, IL2 activator)
NC(=O)c1c(NC(=O)c2ccc([N+](=O)[O-])o2)sc2c1CCCC2	Nrf2 ARE act 4µM
Cc1ccc(N=C2NC(=O)/C(=C/C=C/c3ccco3)S2)cc1	A549 viability inconclusive, Nrf2 ARE act 2.51µM
O=C(CN1C(=O)C2CCCCN2c2ccc(C(=O)N3CCCC3)cc21)NCc1ccc(F)cc1 (centres undefined)	none (no result: Nrf2 inh, IL2 activator)
CC(=O)N1CCC2(CC1)C/C(=N\NC(=S)Nc1ccccc1F)c1cc(O)ccc1O2	ClpP mod 25.1µM, Nrf2 inh inconclusive
Cc1[nH]c2ccc(C(=O)Nc3ccncc3)cc2c1C	Nrf2 inh 12µM
Cc1cc2nc(-c3ccc(Br)cc3)cc(C(F)(F)F)n2n1	none (no result: IL2 activator)
CC1Cc2cc(S(=O)(=O)NCc3ccccc3Cl)ccc2N1C(=O)C1CCC1 (centres undefined)	Nrf2 inh 26µM (no result: IL2 activator)
O=S(=O)(Nc1nc(SCc2ccc(Cl)cc2)n[nH]1)c1ccc(F)cc1	ClpP mod 18µM
c1ccc(-n2ncc3c2ncn2nc(-c4ccco4)nc32)cc1	Nrf2 inh inconclusive, Nrf2 ARE act 10µM
O=C(NCc1ccncc1)C1CCN(S(=O)(=O)c2cccc(C(F)(F)F)c2)CC1	none (no result: ClpP mod)
c1ccc2oc(-c3ccc(Nc4nc(N5CCCCC5)nc(N5CCOCC5)n4)cc3)nc2c1	none (no result: A549 viability, ClpP mod, Nrf2 inh, Nrf2 ARE act, IL2 activator)
CN1C(=O)C2(N=c3ccccc3=N2)c2ccccc21	ClpP mod 13µM
O=C(c1cc([N+](=O)[O-])ccc1Cl)N1CCN(c2ccc([N+](=O)[O-])cc2)CC1	A549 viability inconclusive, Nrf2 inh 21µM
O=C(COCc1cc(-c2ccc3c(c2)OCO3)on1)Nc1cccc(O)c1	miR-21 act inconclusive (no result: IL2 activator)
CCOc1cc(/C=N/NC(=O)CNc2cccc(C)c2)ccc1OC(=O)c1ccccc1	ClpP mod 10µM
Cc1cccc(NC(=O)c2ccc(S(=O)(=O)N3CCC(C)CC3)cc2)n1	Nrf2 inh 15µM
CCOc1ccc(CNC(=O)c2ccc3nc(C(C)C)oc3c2)cc1	none (no result: Nrf2 inh, IL2 activator)

From PubChem BioAssay
